Results filed as inconclusive are left out. The source made the active and inactive calls. Unless noted, calls follow the shape of the dose curve; as a rule, active = well fitted curve in the direction sought with a large enough effect; inconclusive = small, poorly fitted or top-dose-only effect, or another doubt; inactive = no such curve, though single readings can be large; an effect the other way counts as inactive or inconclusive.
Assays:
[1] = Cell Viability - LYMP2-001 (AID 921); also: series mostly up to about 92 µM; nearly all actives have a fitted effect of over 70% in size
Outline: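 A lymphoblastoid cell line of human origin was treated with library compounds across a concentration series for 24 hours, and viable cell number was estimated from ATP-driven luciferase light output. Hill modeling gave AC50.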

[2] = MultiTox-Fluor Cytotoxicity Assay - LYMP1-001 - Dead Cells (AID 946)
Outline: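 Cytotoxicity as increased dead-cell protease fluorescence (bis-AAF-R110, 485/520 nm), read 60 min after MultiTox-Fluor reagent. Human lymphoblastoid line exposed 16 h; Hill-fitted AC50, with DMSO as 0% and 15 uM tetraoctylammonium bromide as 100%.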

[3] = MultiTox-Fluor Cytotoxicity Assay - LYMP1-001 - Live Cells (AID 947)
[4] = Cell Viability - LYMP1-002 - Assay at 16 hr (AID 948)
Outline: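 In this qHTS, lymphoblastoid LYMP1-002 cells (human) receive compounds for 16 hr at 37 C. Viability is taken from CellTiter-Glo ATP luminescence, and AC50 derives from standard Hill fits.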

[5] = MultiTox-Fluor Cytotoxicity Assay - LYMP1-002 - Live Cells (AID 955);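 also: cells exposed to compound for 16 hours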
Outline: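 After 16 h compound exposure at 37 C, live LYMP1-002 lymphoblastoid cells (2500/well) were quantified by cleavage of cell-permeant GF-AFC substrate, read at 405/510 nm after 60 min. Concentration-response fitted with Hill equation for AC50.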

[6] = MultiTox-Fluor Cytotoxicity Assay - LYMP1-002 - Dead Cells (AID 960); also: nearly all actives have a fitted effect of over 60% in size
Outline: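 Dead-cell fluorescence (Ex/Em 485/520) after 16 h compound exposure at 37 C of LYMP1-002 lymphoblastoid cells in complete medium; AC50 by Hill equation, with data scaled between DMSO and 15 uM tetraoctylammonium bromide.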

[7] = MultiTox-Fluor Cytotoxicity Assay - LYMP1-003 - Dead Cells (AID 961); also: nearly all actives have a fitted effect of over 70% in size
Outline: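 Dead-cell protease release, detected as bis-AAF-R110 fluorescence at 485/520 nm, was measured in LYMP1-003 cells after 16 h compound treatment at 37 C. AC50 values came from Hill-modeled qHTS curves normalized to DMSO (0%) and 15 uM tetraoctylammonium bromide (100%).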

[8] = MultiTox-Fluor Cytotoxicity Assay - LYMP1-003 - Live Cells (AID 962);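 also: cells exposed to compound for 16 hours at 37 °C; cytotoxic hits lower the live-cell protease signal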
Outline: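 Live-cell protease activity (GF-AFC substrate, 405/510 nm, 60 min at room temperature) after 16 h, 37 C compound exposure of human lymphoblastoid LYMP1-003 cells; concentration-response fitted to the Hill equation for AC50.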

[9] = Cell Viability - LYMP1-003 - Assay at 24 hr (AID 963)
Outline: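 Concentration-response qHTS: ATP loss measured by CellTiter-Glo luminescence after 24 h compound exposure at 37 C. Cells were LYMP1-003 human lymphoblastoid, 2500 per well. AC50 derived via standard Hill equation modeling.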

[10] = Cell Viability - LYMP1-003 - Assay at 40 hr (AID 964); also: series mostly up to about 92 µM; nearly all actives have a fitted effect of over 60% in size
Outline: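 Viability is taken as cellular ATP, read by CellTiter-Glo luminescence after 40 h of compound exposure at 37 C. Cells: human lymphoblastoid line LYMP1-003 at 2500/well; AC50 values derived by Hill-equation fitting of concentration-response data.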

[11] = Cell Viability - LYMP2-003 (AID 965);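 also: cells exposed to compounds for 24 h before reading; nearly all actives have a fitted effect of over 50% in size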
Outline: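 qHTS, human lymphoblastoid line, 2500 cells/well, complete medium. 24 h drug, 37 C. ATP-based luminescent readout; Hill-fit AC50.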

[12] = Cell Viability - LYMP2-004 (AID 966); also: nearly all actives have a fitted effect of over 65% in size
Outline: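 AC50 values come from Hill modelling of concentration-dependent loss of intracellular ATP, measured by CellTiter-Glo luminescence. Human LYMP2-004 lymphoblastoid cells (2500/well) were exposed to compound for 24 h at 37 C.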

[13] = Cell Viability - LYMP2-009 (AID 968); also: series mostly up to about 92 µM; nearly all actives have a fitted effect of over 55% in size
[14] = Cell Viability - LYMP2-011 (AID 969); also: nearly all actives have a fitted effect of over 60% in size
Outline: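 Cytotoxicity qHTS with ATP content as read-out: lymphoblastoid cells (2500/well) exposed to compound for 24 h at 37 C, then luciferase luminescence measured. Concentration-response data fitted with the standard Hill equation to give AC50.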

[15] = Confirmation and Secondary Assay for Modulators of Hemoglobin Beta Chain Splicing at IVS2 705 locus (AID 930);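 also: HeLa cells stably expressing the EGFP-705 splicing reporter; GFP fluorescence per well restored by corrected splicing of the IVS2-705 intron in EGFP; series mostly up to about 46 µM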
Outline: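 Secondary splice-site specificity test uses HeLa expressing CMV-driven EGFP interrupted by IVS2-705; cells were treated 2 days at 37C with 500 nM antisense PNA as positive control.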

[16] = molecular target: Muscarinic acetylcholine receptor M1 (Rattus norvegicus) (UniProt P08482); assay: qHTS Assay for Antagonists of Acetylcholine Muscarinic M1 Receptor: Kinetic Measurement of Intracellular Calcium Response (AID 943);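 also: Fluo-4 calcium signal as peak divided by basal fluorescence over 4 min; series mostly up to about 35 µM; nearly all actives have a fitted effect of over 75% in size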
Chain of Muscarinic acetylcholine receptor M1 (Rattus norvegicus) (P08482 whole entry, looked up): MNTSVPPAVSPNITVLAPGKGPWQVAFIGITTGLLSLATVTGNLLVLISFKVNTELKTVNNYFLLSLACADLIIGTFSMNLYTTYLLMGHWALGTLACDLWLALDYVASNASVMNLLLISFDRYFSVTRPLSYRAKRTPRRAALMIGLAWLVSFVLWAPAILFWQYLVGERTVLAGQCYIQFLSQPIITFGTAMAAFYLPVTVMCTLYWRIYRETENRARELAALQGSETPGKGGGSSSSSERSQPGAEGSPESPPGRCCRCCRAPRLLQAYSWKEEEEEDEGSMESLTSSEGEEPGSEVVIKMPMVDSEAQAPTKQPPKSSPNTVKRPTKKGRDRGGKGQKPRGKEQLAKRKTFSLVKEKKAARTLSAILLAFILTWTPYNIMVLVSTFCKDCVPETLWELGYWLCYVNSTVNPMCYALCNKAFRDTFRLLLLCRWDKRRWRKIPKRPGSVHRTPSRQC
Outline: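 Antagonism measured as reduction of carbachol-evoked (EC80, 100 nM final) calcium flux in rat M1-CHO cells after 10 min compound exposure. Fluo-4 signal read kinetically; ratio of maximal to basal fluorescence.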

[17] = molecular target: Muscarinic acetylcholine receptor M1 (Rattus norvegicus) (UniProt P08482); assay: qHTS Assay for Antagonists of Acetylcholine Muscarinic M1 Receptor: Measurement of IP-One Response (AID 944); also: nearly all actives have a fitted effect of over 75% in size
Outline: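 IP1 accumulation measured via TR-FRET between d2-IP1 and Eu-cryptate anti-IP1 antibody after carbachol (200 nM, EC80) stimulation for 30 min; rat M1-transfected CHO cells received compound 10 min before agonist.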

[18] = molecular target: Pyruvate kinase (Leishmania mexicana) (UniProt Q27686); assay: qHTS Validation Assay for Inhibitors of Leishmania Mexicana Pyruvate Kinase (AID 945)
Chain of Pyruvate kinase (Leishmania mexicana) (Q27686 2-499 E452W): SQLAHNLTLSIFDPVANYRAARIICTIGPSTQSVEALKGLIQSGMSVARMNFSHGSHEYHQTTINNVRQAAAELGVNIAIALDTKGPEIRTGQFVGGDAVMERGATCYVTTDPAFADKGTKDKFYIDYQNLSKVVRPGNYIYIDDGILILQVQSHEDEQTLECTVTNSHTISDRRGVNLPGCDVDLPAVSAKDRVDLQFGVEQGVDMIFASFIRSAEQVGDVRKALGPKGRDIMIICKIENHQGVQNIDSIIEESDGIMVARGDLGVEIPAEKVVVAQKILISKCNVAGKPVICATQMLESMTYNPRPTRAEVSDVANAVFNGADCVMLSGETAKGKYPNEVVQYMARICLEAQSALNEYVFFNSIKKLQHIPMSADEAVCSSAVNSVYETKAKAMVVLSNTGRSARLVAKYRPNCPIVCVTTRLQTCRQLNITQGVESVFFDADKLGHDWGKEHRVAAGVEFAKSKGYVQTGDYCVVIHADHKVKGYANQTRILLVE
Outline: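 Read-out: luminescence from PKLight stop/detection reagent, data normalized to DMSO. Reaction: 0.2 nM E451W LmPYK, 0.5 mM PEP, 0.1 mM ADP, pH 7.2, 1 h room temperature.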

[19] = molecular target: Pyruvate kinase PKM (Homo sapiens) (UniProt P14618); assay: qHTS Assay for Activators of Human Muscle Pyruvate Kinase (AID 954; active = well fitted curve in the direction sought with a large enough effect, not every such curve was filed as active)
Chain of Pyruvate kinase PKM (Homo sapiens) (P14618 whole entry, looked up): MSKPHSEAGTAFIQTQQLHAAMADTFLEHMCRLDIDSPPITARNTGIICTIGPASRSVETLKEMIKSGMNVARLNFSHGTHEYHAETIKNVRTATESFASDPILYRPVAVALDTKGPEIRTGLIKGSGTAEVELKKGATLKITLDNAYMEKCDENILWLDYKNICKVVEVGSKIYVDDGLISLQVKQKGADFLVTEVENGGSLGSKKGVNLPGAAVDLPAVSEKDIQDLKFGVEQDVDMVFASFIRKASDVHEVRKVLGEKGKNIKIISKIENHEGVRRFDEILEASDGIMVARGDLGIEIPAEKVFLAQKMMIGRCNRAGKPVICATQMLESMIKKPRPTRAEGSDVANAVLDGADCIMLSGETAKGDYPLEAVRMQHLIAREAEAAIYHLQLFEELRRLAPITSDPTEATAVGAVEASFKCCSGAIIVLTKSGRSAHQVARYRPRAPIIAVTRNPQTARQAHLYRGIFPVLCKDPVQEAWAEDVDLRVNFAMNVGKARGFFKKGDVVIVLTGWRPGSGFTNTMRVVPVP
Outline: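 ATP production by PKM2 detected via luciferase luminescence after 1 h room-temperature reaction (0.1 nM enzyme, PEP at Km 0.5 mM, ADP 0.1 mM, pH 7.2 imidazole buffer). Inhibition scaled to no-enzyme control; activation referenced to 0.3 nM enzyme wells.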

[20] = Cell Viability - LYMP2-005 (AID 967); also: series mostly up to about 92 µM
Outline: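 Luciferase-based ATP quantitation served as the viability measure in human lymphoblastoid LYMP2-005 cells exposed to test compounds for 24 h at 37 C in complete culture medium. Potency (AC50) was obtained by fitting concentration-response curves with the Hill equation.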

Measured: outcome

C=C1C[C@]23C[C@@]1(O)CC[C@H]2[C@@]12C=C[C@H](O)[C@@](C)(C(=O)O1)[C@H]2[C@@H]3C(=O)O
inactive: [1] | [2] | [3] | [4] | [5] | [6] | [7] | [8] | [9] | [10] | [11] | [12] | [13] | [14]

O=C(/C=C/C=C/c1ccc2c(c1)OCO2)N1CCCCC1
inactive: [15]

C[C@]1(C2CCCC2)Cc2cc(OCC(=O)O)c(Cl)c(Cl)c2C1=O
inactive: [16] | [17] | [18] | [19]

CC(C)C[C@H](NC(=O)[C@@H]1O[C@H]1C(=O)O)C(=O)NCCCCN=C(N)N
inactive: [16] | [17] | [18] | [19]

COc1ccc(CCC(=O)c2c(O)cc(O[C@@H]3O[C@H](CO)[C@@H](O)[C@H](O)[C@H]3O[C@@H]3O[C@@H](C)[C@H](O)[C@@H](O)[C@H]3O)cc2O)cc1O
inactive: [1] | [2] | [3] | [4] | [5] | [6] | [7] | [8] | [9] | [10] | [11] | [12] | [20] | [13] | [14]

CCOC(=O)C(CCc1ccccc1)NC(C)C(=O)N1Cc2ccccc2CC1C(=O)O (centres undefined)
inactive: [15]
